Test results published in PubChem BioAssay (NCI).
Compounds without any hit were thinned out: in the full panel of roughly 83,000, 20% have a hit.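 Cells were grown in 96-well plates and exposed to the test compound at a single concentration for 48 hours; results are reported as percent growth, with values below 10 considered active.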 Values without a mark were called inactive. Activity calls are given as the source filed them.

tested on: NCI-H23 lung; assay: NCI-60 one-dose screen, 48 h (100 = growth as untreated, 0 = no growth, -100 = all killed); details: 10 µM
Method: Growth inhibition of the NCI-H23 human Non-Small Cell Lung tumor cell line is measured as a screen for anti-cancer activity. Cells are grown in 96 well plates and exposed to the test compound for 48 hours. Compounds are tested at a single concentration, which is 10^-5 M for most compounds. The reported endpoint is percent growth (GI% or GIPRCNT), where numbers from 0 - 100% represent growth inhibition, and numbers from -100% - 0 represent cell death. For example, a value of 40 represents 60% growth inhibition. A value of 0 means no net growth occurred over the course of the experiment. A value of -40 indicates 40% of cells at the beginning of the experiment died by the end of the experiment. A value of -100 means all cells are dead at the end of the experiment.
NCI-60 Human Tumor Cell Lines Screen was performed using the standard one-dose NCI protocol, which is described in more detail at https://dtp.cancer.gov/discovery_development/nci-60/default.htm.
Compounds with GIPRCNT values below 10 were considered active. Activity score was based on GIPRCNT using the following formula: […]
Score is 0 for GIPRCNT values of 100 or above, 50 for GIPRCNT values of 0, and 100 for GIPRCNT values of -100.

| SMILES | growth |
| --- | --- |
| CC1=C(COCCOC(=O)c2ccc(S(=O)(=O)F)cc2)C2=C(C)C3(CC3)[C@@](C)(O)C(=O)C2=C1 | -85.6% (active) |
| O=C([Se]C1C=CCCC1)c1ccc(C(=O)[Se]C2C=CCCC2)s1 (stereo not given) | -74% (active) |
| C=CC[Se]C(=O)c1cncc(C(=O)[Se]CC=C)c1 | -74.7% (active) |
| C[C@H]1[C@H](OC(=O)CCC(=O)N(CCCc2cn(-c3ccc([N+](=O)[O-])cc3)nn2)CCNc2ccnc3cc(Cl)ccc23)O[C@@H]2OC3(C)CC[C@H]4[C@H](C)CC[C@@H]1[C@@]24OO3 | 43.4% |
| COC(=O)CCn1c(-c2ccc(-n3cc(-c4ccc(O[C@H]5O[C@@H]6OC7(C)CC[C@H]8[C@H](C)CC[C@@H]([C@H]5C)[C@@]68OO7)cc4)nn3)cc2)nc2ccccc21 | 13.6% |
| COC(=O)C[C@](O)(CCC(C)C)C(=O)O[C@@H]1C(OC)=C[C@]23CCCN2CCc2cc4c(cc2[C@H]13)OCO4 | -68% (active) |
| CC1=C(CCC=NNC(N)=O)C2=C(C)C3(CC3)[C@@](C)(O)C(=O)C2=C1 | -78.2% (active) |
| CC12CCC3(CCC(=O)NCCCNc4ccnc5cc(Cl)ccc45)[C@@](C)(OO[C@]3(C)O1)O2 | -43.6% (active) |
| O=C(/C=C/c1ccc(F)cc1)c1nc2ccccc2n1Cc1ccc(F)cc1 | 14.6% |
| COc1cc2cc(C(=O)N3C[C@@H](CCl)c4c3cc(OC(=O)N3CCN(C)[C@@H]5CSSC[C@@H]53)c3ccccc43)[nH]c2c(OC)c1OC | -67.5% (active) |
| O=C(/C=C/c1ccco1)c1nc2ccccc2n1Cc1ccc(Br)cc1 | 27.4% |
| C[C@H]1[C@@H](CC(=O)N[C@@H](Cc2coc3ccccc23)B(O)O)O[C@@H]2OC3(C)CC[C@H]4[C@H](C)CC[C@@H]1[C@@]24OO3 | -65.9% (active) |
| COCCOCCOCCOc1ccc(-n2cc(CCCN(CCNc3ccnc4cc(Cl)ccc34)C(=O)CCC(=O)O[C@@H]3O[C@@H]4OC5(C)CC[C@H]6[C@H](C)CC[C@@H]([C@H]3C)[C@@]46OO5)nn2)cc1 | 47.9% |
| N#C[Se]CC(=O)Nc1cccc(C(F)(F)F)c1 | -46.7% (active) |
| COc1cc2cc(C(=O)N3C[C@@H](CCl)c4c3cc(OC(=O)N3CCN(C)[C@@H]5CSSC[C@H]53)c3ccccc43)[nH]c2c(OC)c1OC | -80.6% (active) |
| O=C(/C=C/c1ccccc1)c1nc2ccccc2n1Cc1ccc(F)cc1 | -45.9% (active) |
| CC[C@]12C=CCN3CC[C@@]4(c5ccc(OC)cc5N(C)[C@H]4[C@@](O)(C(=O)OC)[C@@H]1OC(=O)CCCC[P+](c1ccc(OC)cc1)(c1ccc(OC)cc1)c1ccc(OC)cc1)[C@@H]32 | -90.7% (active) |
| O=C(/C=C/c1ccc(F)cc1)c1nc2ccccc2n1Cc1ccc(Br)cc1 | -75.4% (active) |
| O=C(/C=C/c1ccc(Br)cc1)c1nc2ccccc2n1Cc1ccc(Br)cc1 | -36.3% (active) |
| COc1ccc(OC)c(/C=C/C(=O)c2nc3ccccc3n2Cc2ccc(F)cc2)c1 | -49.1% (active) |

| SMILES | growth |
| --- | --- |
| Cc1c2oc3c(C)ccc(C(=O)N[C@@H]4C(=O)N[C@H](C(C)C)C(=O)N5CCC[C@H]5C(=O)N(C)CC(=O)N(C)[C@@H](C(C)C)C(=O)OC4C)c3nc-2c(C(=O)N[C@@H]2C(=O)N[C@H](C(C)C)C(=O)N3CC(=O)C[C@H]3C(=O)N(C)CC(=O)N(C)[C@@H](C(C)C)C(=O)OC2C)c(N)c1=O (stereo not given in full) | -38.9% (active) |
| O=C(NC([Se])=NC1CCCCC1)c1ccccc1 | 19% |
| O=C(NCCCCC(c1ccc(F)cc1)c1ccc(F)cc1)Nc1ccc([N+](=O)[O-])c(C(F)(F)F)c1 | -10.2% (active) |
| O=C(/C=C/c1ccc(Cl)cc1)c1nc2ccccc2n1Cc1ccc(Br)cc1 | 61.9% |
| CC1=C2C(=C[C@@](C)(COP(=O)(Oc3ccccc3)Oc3ccccc3)[C@@H]2O)C(=O)[C@@](C)(O)C12CC2 | -84.6% (active) |
| CC[C@]12C=CCN3CC[C@@]4(c5ccc(OC)cc5N(C)[C@H]4[C@@](O)(C(=O)OC)[C@@H]1OC(=O)CCCC[P+](c1ccc(C)cc1)(c1ccc(C)cc1)c1ccc(C)cc1)[C@@H]32 | -92.4% (active) |
| COC(=O)C[C@](O)(CCCC(C)C)C(=O)O[C@H]1C(OC)=C[C@@]23CCCN2CCc2cc4c(cc2[C@@H]13)OCO4 | -25% (active) |
| CC1=C(CCC=O)C2=C(C)C3(CC3)[C@@](C)(O)C(=O)C2=C1 | -86% (active) |
| CCOC(=O)C1=C(Nc2ccccc2)C(=O)OC12C(=O)Nc1ccccc12 (stereo not given) | 97.3% |
| C#CCCCN(CCNc1ccnc2cc(Cl)ccc12)C(=O)CCC(=O)O[C@@H]1O[C@@H]2OC3(C)CC[C@H]4[C@H](C)CC[C@@H]([C@H]1C)[C@@]24OO3 | 35.7% |
| CC[C@]12C=CCN3CC[C@@]4(c5ccc(OC)cc5N(C)[C@H]4[C@@](O)(C(=O)OC)[C@@H]1OC(=O)CCCC[P+](C1CCCCC1)(C1CCCCC1)C1CCCCC1)[C@@H]32 | -9.66% (active) |
| CC[C@@]12CC(C(=O)OC)=C3Nc4cc5c(cc4[C@@]34CCN(C[C@H]3O[C@H]31)[C@@H]24)[C@@H]1[C@H](O5)[C@@H](O)[C@@]2(CC)CC(C(=O)OC)=C3Nc4cc(OC)ccc4[C@@]34CCN1[C@@H]24 | 1.41% (active) |
| C#CC[Se]C(=O)c1ccc2n[se]nc2c1 | 77% |
| O=C(/C=C/c1ccc(Cl)cc1)c1nc2ccccc2n1Cc1ccc(F)cc1 | 33.4% |
| O=C(/C=C/c1ccccc1)c1nc2ccccc2n1Cc1ccc(Br)cc1 | -71.5% (active) |
| COCCOCCOCCOc1ccc(-n2cc(-c3ccc(O[C@H]4O[C@@H]5OC6(C)CC[C@H]7[C@H](C)CC[C@@H]([C@H]4C)[C@@]57OO6)cc3)nn2)cc1 | 27.2% |
| C[C@H]1[C@H](OC(=O)CCC(=O)N(CCCc2cn(-c3ccc(CN4CCOCC4)cc3)nn2)CCNc2ccnc3cc(Cl)ccc23)O[C@@H]2OC3(C)CC[C@H]4[C@H](C)CC[C@@H]1[C@@]24OO3 | 45.3% |
| COC(=O)C[C@](O)(CCC(C)C)C(=O)O[C@H]1C(OC)=C[C@@]23CCCN2CCc2cc4c(cc2[C@@H]13)OCO4 | -54.3% (active) |
| COc1cc2cc(C(=O)N3C[C@@H](CCl)c4c3cc(OC(=O)N3CCN(C(=O)CCC(=O)N5CCN(C)CC5)[C@@H]5CSSC[C@@H]53)c3ccccc43)[nH]c2c(OC)c1OC | -93% (active) |
| Cc1ccc2[nH]c(=S)n(-c3ccc(F)cc3)c(=O)c2c1 | 98.7% |
